SW480 rerep: induces DNA re-replication in SW480 colon adenocarcinoma cells | SW480 DNA re-replication, Hoechst DNA content imaging, 48 h | Potency, µM (series often up to 46.1 µM), actives largely listed as activators | 1.8% of 340,000 active | AID 624297; further: nearly all actives have a fitted effect of over 55% in size
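Cells (250 per well) received 23 nL compound or DMSO by pin tool and were kept 48 hr at 37 C, 5% CO2. Nuclei were then stained with Hoechst for 40 min and scanned for DNA content.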
KB-3-1 cytotox: kills parental KB-3-1 adenocarcinoma cells. 1.4% of 400,000 active. KB-3-1 viability, CellTiter-Glo ATP luminescence, 72 h. Potency, µM (doses to about 46.1 µM), hits mostly cytotoxic. AID 1347075; further: nearly all actives have a fitted effect of over 60% in size
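Cytotoxicity measured as CellTiter-Glo luminescence after 72 h at 37 C. Compound titrations were pinned onto drug-naive KB-3-1 parental adenocarcinoma cells grown in DMEM with 10% FBS, and normalized data fitted to concentration-response curves.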
HT1080 IDH1KD tx: HT-1080 IDH1 knockdown cell toxicity (counter line). 2% of 360,000 active. HT-1080 IDH1 knockdown viability, ATP luminescence, 48 h. Potency, µM (top dose mostly 46.1 µM), most hits filed as cytotoxic
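Cytotoxicity counter-line: IDH1KD HT-1080, 48 h, CellTiter-Glo. Curves classed by r2, magnitude and activity.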
MCF10A rereplic: inducers of DNA re-replication in MCF 10A breast cells. MCF 10A DNA re-replication, Hoechst nuclear intensity, 48 h. Potency, µM (titrated, usually from 46.1 µM), actives largely listed as activators. 2.9% of 350,000 active; further: nearly all actives have a fitted effect of over 50% in size
HT1080-NT tox: kills 2HG-producing HT-1080-NT fibrosarcoma cells. 1.6% of 360,000 active. Potency, µM (series often up to 46.1 µM), usual class: cytotoxic. HT-1080-NT fibrosarcoma viability, CellTiter-Glo ATP luminescence, 48 h;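 further: NT is the 2HG producing partner of a matched IDH1 knockdown line; nearly all actives have a fitted effect of over 55% in size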
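A 48-hour cytotoxicity screen used HT-1080-NT cells plated 2 hours before compound delivery. ATP-based CellTiter-Glo luminescence measured viability, normalized to DMSO and no-cell controls.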
KB-V1 cytotox: kills drug-selected multidrug resistant KB-V1 cells; 3.4% of 400,000 active; Potency, µM (top dose mostly 46.1 µM), usual class: cytotoxic; KB-V1 MDR cells viability, CellTiter-Glo, 72 h; further: nearly all actives have a fitted effect of over 60% in size
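Following 72 h at 37 degrees C with compound, KB-V1 cell viability was read by CellTiter-Glo luminescence, medium being phenol-red-free DMEM plus 10% FBS; concentration-response parameters came from normalized, curve-fitted qHTS data.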
Each line names hits and unclear results; the compound was inactive in the other large screens; ! = not confirmed by another sample. The list is not random: actives were taken first. Their share in the collection is about 7.9%. The call rests on the fitted dose curve; in most records, active means well fitted curve in the direction sought with a large enough effect; inconclusive means small, poorly fitted or top-dose-only effect, or another doubt; inactive means no such curve, though single readings can be large; an effect the other way counts as inactive or inconclusive.

Cc1ccc(C)c(N2CCN(Cc3nnnn3C3CCCCC3)CC2)c1	MCF10A rereplic inconclusive, KB-V1 cytotox 23µM
Cc1nc(-c2ccccc2)nc2sc(C(=O)c3ccc(F)cc3)c(N)c12	SW480 rerep 16.4µM, MCF10A rereplic 10.3µM
Cc1cc(C)c2ccc3c(C)c(C)nc3c2[nH]1	SW480 rerep inconclusive, KB-3-1 cytotox inconclusive, HT1080 IDH1KD tx inconclusive, MCF10A rereplic 21µM, HT1080-NT tox inconclusive, KB-V1 cytotox 16µM
C[C@H]1CN([C@@H](C)CO)C(=O)CCCn2cc(nn2)CO[C@@H]1CN(C)S(=O)(=O)c1ccc(Oc2ccccc2)nc1	none (no result: SW480 rerep, MCF10A rereplic)
Cc1cc(=O)n(Cc2cccc(Cl)c2)c2c1c(C)nn2-c1ccccc1	KB-V1 cytotox inconclusive (no result: SW480 rerep, HT1080 IDH1KD tx, MCF10A rereplic, HT1080-NT tox)
CN(C(=O)CSc1nnc(-c2ccccc2F)o1)C1CCCCC1	none (no result: SW480 rerep, HT1080 IDH1KD tx, MCF10A rereplic, HT1080-NT tox)
CCc1ccc(S(=O)(=O)c2nnn3c2nc(N2CCCC2)c2sccc23)cc1	none (no result: SW480 rerep, HT1080 IDH1KD tx, MCF10A rereplic, HT1080-NT tox)
CC1(C)CC(=O)c2sc(NS(=O)(=O)c3ccc(Cl)cc3)nc2C1	none
CCOc1ccc(CCNC(=O)C(CC)n2nc(C)c3c(C)n(-c4ccccc4)nc3c2=O)cc1 (centres undefined)	none (no result: SW480 rerep, HT1080 IDH1KD tx, MCF10A rereplic, HT1080-NT tox)
CCOc1ccc(NC(=O)CSc2nnc3scc(-c4ccc(Cl)cc4)n23)cc1	none (no result: SW480 rerep, HT1080 IDH1KD tx, MCF10A rereplic, HT1080-NT tox)
Cc1cc(C)nc(SC2CC(=O)N(c3ccc(Cl)cc3)C2=O)n1 (centres undefined)	MCF10A rereplic inconclusive
COc1ccc(C(O)(c2ccccc2OC)C(CN2CCOCC2)c2ccccc2)cc1 (centres undefined)	KB-3-1 cytotox inconclusive, KB-V1 cytotox 21µM
O=C1C(=O)C(c2ccc(O)cc2O)Oc2cc(O)cc(O)c21 (centres undefined)	none (no result: SW480 rerep, HT1080 IDH1KD tx, MCF10A rereplic, HT1080-NT tox)
COc1ccc(C)cc1NC(=O)CN1C(=O)c2cccc3cccc1c23	SW480 rerep inconclusive, MCF10A rereplic 15µM
COc1cc2[nH]cc(C(=O)NCc3cccs3)c(=O)c2cc1OC	HT1080 IDH1KD tx inconclusive, HT1080-NT tox 20µM
CCOC(=O)c1c(-c2ccc(OC)cc2)csc1NC(=O)CSc1ccccc1	KB-3-1 cytotox inconclusive, MCF10A rereplic 7.3µM
COc1cccc(C2CC(c3cccc(NS(C)(=O)=O)c3)=NN2C(=O)c2ccccc2)c1OC (centres undefined)	SW480 rerep inconclusive, KB-V1 cytotox 13µM
COc1ccc(S(=O)(=O)N2CCCCCC2)cc1C(=O)NCCOc1ccc(C)cc1	KB-V1 cytotox 9.2µM
O=C(COc1ccc(Cl)cc1)N1CCN(c2ccc([N+](=O)[O-])c(N3CCOCC3)c2)CC1	KB-V1 cytotox 16.4µM
C[C@H](NC(=O)c1nc[nH]c1C(=O)N1CCN(C(=O)OC(C)(C)C)CC1)C(=O)OC(C)(C)C	MCF10A rereplic inconclusive
Oc1ccc(-c2nc3c4c(ncn3n2)-c2ccccc2CC42CCCC2)cc1	MCF10A rereplic 4.6µM, KB-V1 cytotox inconclusive
CN1C(=O)C(O)(CC(=O)c2ccccn2)c2cc(Br)ccc21 (centres undefined)	SW480 rerep inconclusive, KB-3-1 cytotox inconclusive, MCF10A rereplic inconclusive, HT1080-NT tox inconclusive, KB-V1 cytotox 7.3µM
Cc1nc2ccc(S(=O)(=O)N(CC(=O)Nc3ccc(Cl)cc3)Cc3ccccc3)cc2s1	none (no result: SW480 rerep, HT1080 IDH1KD tx, MCF10A rereplic, HT1080-NT tox)
COc1ccc([C@H]2C[C@@H](n3cc(-c4ccc(F)cc4)nn3)[C@H](O)CN2CC2CCCCC2)cc1	KB-3-1 cytotox inconclusive, KB-V1 cytotox 21µM (no result: SW480 rerep, MCF10A rereplic)
CCSc1nc2c(c(=O)n(C)c(=O)n2C)n1Cc1ccc(Cl)cc1	KB-V1 cytotox 13µM
COC(=O)c1c(NC(=O)CN(c2ccccc2)S(C)(=O)=O)sc2c1CCCC2	KB-V1 cytotox 10.3µM
CC(C)C[C@H](NC(=O)c1nc[nH]c1C(=O)NCCCCCNC(=O)OC(C)(C)C)C(=O)OC(C)(C)C	SW480 rerep inconclusive, KB-3-1 cytotox inconclusive, HT1080 IDH1KD tx inconclusive, HT1080-NT tox inconclusive, KB-V1 cytotox inconclusive
CCN(CC)S(=O)(=O)c1ccc2c(c1)c(=O)c(C(=O)NCc1cccs1)cn2C	KB-V1 cytotox 6.5µM
COc1ccc(CNC(=O)CCCn2ccc3cc(S(=O)(=O)N4CCCC4)ccc32)cc1	SW480 rerep 7.3µM, KB-3-1 cytotox inconclusive, HT1080 IDH1KD tx inconclusive, MCF10A rereplic 21µM, HT1080-NT tox inconclusive, KB-V1 cytotox inconclusive
Cc1ccc(C)c(NC(=O)CN(C)C(=O)c2ccc(-c3cccc(C(F)(F)F)c3)o2)c1	KB-V1 cytotox 18µM
O=[N+]([O-])c1cc2no[n+]([O-])c2cc1N1CCCCC1	SW480 rerep 6.51µM, KB-3-1 cytotox inconclusive, MCF10A rereplic 3.26µM
Cc1cccc2[nH]c3c(N4CCN(C(=O)c5ccco5)CC4)ncnc3c12	KB-V1 cytotox inconclusive
O=C(Nc1ccc(Cl)c(S(=O)(=O)N2CCCCC2)c1)c1cnccn1	none
O=C(Cn1ncc2c3ccccc3n(Cc3ccccc3F)c2c1=O)NC1CCCCCC1	none (no result: SW480 rerep, HT1080 IDH1KD tx, MCF10A rereplic, HT1080-NT tox)
COCCNC(=O)/C(C#N)=C/c1ccc(O)c([N+](=O)[O-])c1	none
O=C(Cn1c(=O)n(-c2ccccc2)c(=O)c2sc3ccccc3c21)N1CCCC1	none (no result: SW480 rerep, HT1080 IDH1KD tx, MCF10A rereplic, HT1080-NT tox)

From PubChem
